Measurements from PubChem BioAssay (EPA / NIEHS).
Results filed as inconclusive are left out. More than one record can exist for a structure, and the calls need not agree. Active and inactive are the calls of the source. The calls were made as follows, unless noted: active = hit-call score of the fitted dose curve at least 0.9, where 1 is the maximum; inactive = score below 0.9.

Experiments:
[1] = molecular target: Nuclear respiratory factor 1 (Homo sapiens) (UniProt Q16656); test: ATG_NRF1_CIS: Attagene CIS-FACTORIAL HepG2 Assay for human Nuclear Respiratory Factor 1 (NRF1) Orphan Gene (AID 2282987); details: HepG2 NRF1 cis-element reporter, Attagene multiplex; actives raise or lower the signal
Chain of Nuclear respiratory factor 1 (Homo sapiens) (Q16656 whole entry, looked up, the tested form may be a part): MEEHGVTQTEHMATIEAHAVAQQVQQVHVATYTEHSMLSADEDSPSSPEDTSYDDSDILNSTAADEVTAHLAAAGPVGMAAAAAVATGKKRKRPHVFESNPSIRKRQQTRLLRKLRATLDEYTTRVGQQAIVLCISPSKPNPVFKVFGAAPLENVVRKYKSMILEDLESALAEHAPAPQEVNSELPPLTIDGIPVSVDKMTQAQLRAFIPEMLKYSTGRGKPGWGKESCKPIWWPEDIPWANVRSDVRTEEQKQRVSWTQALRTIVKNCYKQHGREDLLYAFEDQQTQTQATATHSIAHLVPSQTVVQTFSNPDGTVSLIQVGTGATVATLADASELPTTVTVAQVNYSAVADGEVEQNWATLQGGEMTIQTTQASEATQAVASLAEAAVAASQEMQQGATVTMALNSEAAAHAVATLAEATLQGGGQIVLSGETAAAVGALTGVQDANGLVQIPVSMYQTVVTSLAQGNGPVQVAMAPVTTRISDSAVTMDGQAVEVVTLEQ
Method in brief: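 Cells (HepG2, transient MRTU transfection) are exposed to compound for 24 h, then RNA isolated and reporter mRNA amplified and fluorescently labelled. Fragments are separated by capillary electrophoresis; signal change is fitted bidirectionally relative to DMSO.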

[2] = ATG_NFI_CIS: Attagene CIS-FACTORIAL HepG2 Assay for human Nuclear Factor I (NFI) (AID 2282989); details: HepG2 cis-regulatory reporter, NFI response element transcription; actives raise or lower the signal
Method in brief: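 Transient MRTU transfection of HepG2 → 24 h chemical dosing → total RNA, oligo(dT) RT → PCR, 6-FAM primer extension, HpaI cut → capillary electrophoresis. Endpoint fitted bidirectionally relative to DMSO.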

[3] = molecular target: Myc proto-oncogene protein (Homo sapiens) (UniProt P01106); test: ATG_Myc_CIS: Attagene CIS-FACTORIAL HepG2 Assay for human Myelocytomatosis (Myc) Proto-Oncogene Transcription Factor (AID 2282990); details: HepG2, Attagene cis-reporter transcription factor activity; actives raise or lower the signal
Chain of Myc proto-oncogene protein (Homo sapiens) (P01106 whole entry, looked up): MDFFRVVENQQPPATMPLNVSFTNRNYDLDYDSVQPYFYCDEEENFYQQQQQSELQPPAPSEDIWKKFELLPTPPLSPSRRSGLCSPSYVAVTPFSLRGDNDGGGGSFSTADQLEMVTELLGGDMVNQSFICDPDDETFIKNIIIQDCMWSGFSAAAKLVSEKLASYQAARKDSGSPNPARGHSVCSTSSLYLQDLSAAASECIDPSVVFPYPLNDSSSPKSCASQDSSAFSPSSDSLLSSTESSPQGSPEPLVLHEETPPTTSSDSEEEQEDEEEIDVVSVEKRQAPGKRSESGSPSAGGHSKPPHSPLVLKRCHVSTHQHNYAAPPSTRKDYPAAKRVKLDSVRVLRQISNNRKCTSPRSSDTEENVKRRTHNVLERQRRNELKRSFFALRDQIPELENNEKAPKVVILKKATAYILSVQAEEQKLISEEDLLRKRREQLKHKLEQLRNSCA
Method in brief: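 HepG2, transient MRTU transfection (cis promoters, endogenous TFs); 24 h dosing; TriZol RNA → oligo(dT) RT → PCR → 6-FAM primer extension → HpaI cut → CE. Bidirectional fit vs DMSO.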

[4] = ATG_Oct_MLP_CIS: Attagene CIS-FACTORIAL HepG2 Assay for human Octamer-Binding Transcription Factor (Oct) (AID 2282993); details: HepG2 Attagene cis-factorial Oct reporter, mRNA; actives raise or lower the signal
Method in brief: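 Transient MRTU transfection of HepG2 → 24 h compound treatment → RNA isolation, reverse transcription, PCR → 6-FAM primer extension, HpaI digest → capillary electrophoresis. Activity fitted both directions against DMSO.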

[5] = molecular target: Cellular tumor antigen p53 (Homo sapiens) (UniProt P04637); test: ATG_p53_CIS: Attagene CIS-FACTORIAL HepG2 Assay for human p53 Transcription Factor (AID 2282994); details: HepG2 p53 cis-element reporter, Attagene mRNA; actives raise or lower the signal
Chain of Cellular tumor antigen p53 (Homo sapiens) (P04637 whole entry, looked up, the tested form may be a part): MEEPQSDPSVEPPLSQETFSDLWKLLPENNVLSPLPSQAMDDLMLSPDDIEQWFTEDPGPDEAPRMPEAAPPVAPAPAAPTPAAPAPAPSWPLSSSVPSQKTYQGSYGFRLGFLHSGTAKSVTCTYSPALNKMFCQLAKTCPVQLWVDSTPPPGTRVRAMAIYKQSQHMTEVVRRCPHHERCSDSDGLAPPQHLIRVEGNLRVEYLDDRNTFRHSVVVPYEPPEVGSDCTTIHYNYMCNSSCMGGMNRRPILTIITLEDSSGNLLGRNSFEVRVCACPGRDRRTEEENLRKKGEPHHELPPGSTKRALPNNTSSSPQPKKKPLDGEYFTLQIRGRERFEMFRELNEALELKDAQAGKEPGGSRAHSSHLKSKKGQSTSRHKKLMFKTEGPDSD
Method in brief: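 In HepG2 cells, reporter transcription units under cis-regulatory promoters were transiently introduced. Following 24 h treatment, RNA was processed to labelled, digested cDNA fragments read by capillary electrophoresis; fitting was bidirectional versus DMSO.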

[6] = BSK_3C_TissueFactor: BioMAP Diversity Plus: 3C Assay for Tissue Factor Biomarker Activity (AID 2282997); details: BioMAP 3C HUVEC, tissue factor biomarker readout; actives raise or lower the signal
Method in brief: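 HUVEC, 3C system, 24 h post-dose; Tissue Factor by ELISA; bidirectional fit vs DMSO baseline.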

[7] = BSK_3C_uPAR: BioMAP Diversity Plus: 3C Assay for Urokinase-type plasminogen activator receptor (uPAR) Biomarker Activity (AID 2282998); details: BioMAP 3C HUVEC, uPAR biomarker ELISA; actives raise or lower the signal
Method in brief: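 ELISA readout of uPAR on human vascular endothelium (umbilical vein primary cells), taken 24 h after chemical dosing. Increases and decreases are both fitted relative to DMSO vehicle.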

[8] = BSK_3C_VCAM1: BioMAP Diversity Plus: 3C Assay for Vascular cell adhesion molecule 1 (VCAM1) Biomarker Activity (AID 2282999); details: BioMAP 3C HUVEC, VCAM1 ELISA, cytokine-stimulated; actives raise or lower the signal
Method in brief: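 Activity fitted in both directions relative to DMSO, with ELISA measurement of the surface marker on primary HUVEC (3C) at 24 h post-treatment; parallel SRB staining (0.1% SRB, TCA-fixed, 560 nm) flagged overt cytotoxicity.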

[9] = BSK_4H_Eotaxin3: BioMAP Diversity Plus: 4H Assay for Eotaxin 3 Biomarker Activity (AID 2283000); details: primary human endothelial cells (HUVEC); actives raise or lower the signal;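 also: CCL26 protein level quantified by ELISA in parallel with SRB cytotoxicity check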
Method in brief: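 Readout is Eotaxin-3 (CCL26) level by ELISA in primary human umbilical vein endothelial cells harvested 24 h after chemical exposure; activity fitted in both directions against DMSO control.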

[10] = read-out: Intercellular Adhesion Molecule 1 (ICAM1), ICAM1 (gene 3383); test: BSK_3C_ICAM1: BioMAP Diversity Plus: 3C Assay for Intercellular Adhesion Molecule 1 (ICAM1) Biomarker Activity (AID 2283003); details: primary human endothelial cells (HUVEC); actives raise or lower the signal
Method in brief: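 ELISA read-out of ICAM-1; HUVEC (primary human), 3C system, 24 h post-dosing; bidirectional fit vs DMSO baseline.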

[11] = BSK_3C_Proliferation: Cell Proliferation Assessment in the BioMAP Diversity Plus: 3C Assay (AID 2283006); details: primary human endothelial cells (HUVEC);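 as to AC50: potency may reflect either rise or fall in cell number versus DMSO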
Method in brief: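 HUVEC, sub-confluent; 48 h chemical exposure; 10% TCA fix, 0.1% SRB stain, A560 total protein. Gain or loss of signal fitted both directions vs DMSO control.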

[12] = molecular target: Nuclear receptor subfamily 1 group I member 2 (Homo sapiens) (UniProt O75469); test: ATG_PXR_TRANS: Attagene TRANS-FACTORIAL HepG2 Assay for human Pregnane X Receptor (PXR) (AID 2283008; active = hit-call score of the fitted dose curve at least 0.9, where 1 is the maximum)
Chain of Nuclear receptor subfamily 1 group I member 2 (Homo sapiens) (O75469 whole entry, looked up, the tested form may be a part): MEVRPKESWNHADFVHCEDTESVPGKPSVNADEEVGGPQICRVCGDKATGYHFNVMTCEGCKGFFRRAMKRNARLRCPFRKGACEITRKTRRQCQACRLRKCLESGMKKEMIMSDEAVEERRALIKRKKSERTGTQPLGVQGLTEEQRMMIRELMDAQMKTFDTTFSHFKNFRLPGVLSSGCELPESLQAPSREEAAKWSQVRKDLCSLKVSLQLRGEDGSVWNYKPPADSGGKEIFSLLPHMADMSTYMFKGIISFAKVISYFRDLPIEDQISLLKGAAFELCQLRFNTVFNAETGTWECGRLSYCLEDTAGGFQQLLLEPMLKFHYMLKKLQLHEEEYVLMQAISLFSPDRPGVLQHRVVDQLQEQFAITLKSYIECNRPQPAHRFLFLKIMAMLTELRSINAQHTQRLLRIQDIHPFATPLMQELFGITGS
Method in brief: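 Multiplexed TRANS reporter panel in HepG2; this component tracks PXR-Gal4-driven reporter mRNA after 24 h dosing, measured by RT-PCR with capillary electrophoresis fluorescence, fitted against DMSO.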

[13] = molecular target: human Retinoic Acid Receptor gamma (RARg), RARG (gene 5916) (UniProt P13631); test: ATG_RARg_TRANS: Attagene TRANS-FACTORIAL HepG2 Assay for human Retinoic Acid Receptor gamma (RARg) (AID 2283009; active = hit-call score of the fitted dose curve at least 0.9, where 1 is the maximum)
Chain of human Retinoic Acid Receptor gamma (RARg), RARG (gene 5916) (P13631 whole entry, looked up, the tested form may be a part): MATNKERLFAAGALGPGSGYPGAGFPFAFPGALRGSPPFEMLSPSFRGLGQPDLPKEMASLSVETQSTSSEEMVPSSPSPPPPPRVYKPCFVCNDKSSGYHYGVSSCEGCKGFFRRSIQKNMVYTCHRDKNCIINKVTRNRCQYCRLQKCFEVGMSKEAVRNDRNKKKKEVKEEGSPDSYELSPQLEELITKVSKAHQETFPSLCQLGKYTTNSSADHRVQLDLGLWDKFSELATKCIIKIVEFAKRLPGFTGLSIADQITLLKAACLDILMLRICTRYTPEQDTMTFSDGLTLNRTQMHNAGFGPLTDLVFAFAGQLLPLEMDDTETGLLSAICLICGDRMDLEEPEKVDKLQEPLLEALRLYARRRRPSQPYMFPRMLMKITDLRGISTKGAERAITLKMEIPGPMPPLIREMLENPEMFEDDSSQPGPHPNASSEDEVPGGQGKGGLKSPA
Method in brief: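 Readout: reporter transcript levels via RT-PCR, 6-FAM primer-extension labelling, HpaI digestion and capillary electrophoresis. Cells: HepG2 carrying transfected RARg-GAL4 chimera plus UAS reporter set. Dosing 24 h; DMSO negative control.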

[14] = ATG_NRF2_ARE_CIS: Attagene CIS-FACTORIAL HepG2 Assay for human Nuclear Factor Erythroid 2 Related Factor 2 (NFR2) response to Antioxidant Response Elements (ARE) (AID 2282992); details: HepG2 Attagene ARE/NRF2 reporter, transcription factor activity; actives raise or lower the signal
Method in brief: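 Using transiently transfected HepG2 cells exposed for 24 h, reporter mRNA levels were determined by RT-PCR with fluorescent primer extension and capillary electrophoresis, analysed for gain or loss of signal against DMSO.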

[15] = molecular target: human Peroxisome Proliferator-activated Receptor alpha (PPARa), PPARA (gene 5465) (UniProt Q07869); test: ATG_PPARa_TRANS: Attagene TRANS-FACTORIAL HepG2 Assay for human Peroxisome Proliferator-activated Receptor alpha (PPARa) (AID 2283001; active = hit-call score of the fitted dose curve at least 0.9, where 1 is the maximum;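 as to AC50: potency for gain of reporter signal over DMSO so agonist or activator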)
Chain of human Peroxisome Proliferator-activated Receptor alpha (PPARa), PPARA (gene 5465) (Q07869 whole entry, looked up, the tested form may be a part): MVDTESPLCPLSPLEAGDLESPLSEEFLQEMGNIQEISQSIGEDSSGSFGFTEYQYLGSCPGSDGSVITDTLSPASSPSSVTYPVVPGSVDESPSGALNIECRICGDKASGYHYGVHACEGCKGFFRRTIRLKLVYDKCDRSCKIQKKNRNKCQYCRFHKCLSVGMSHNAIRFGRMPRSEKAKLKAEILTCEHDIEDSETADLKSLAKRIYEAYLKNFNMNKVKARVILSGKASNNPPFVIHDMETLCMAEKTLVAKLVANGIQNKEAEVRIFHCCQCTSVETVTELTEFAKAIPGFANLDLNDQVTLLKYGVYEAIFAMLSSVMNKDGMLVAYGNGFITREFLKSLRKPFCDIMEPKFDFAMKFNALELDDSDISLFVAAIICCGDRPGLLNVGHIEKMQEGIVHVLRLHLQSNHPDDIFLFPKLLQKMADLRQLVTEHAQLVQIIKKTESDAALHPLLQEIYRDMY
Method in brief: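 Transfected HepG2 cells treated with test chemical for 24 h. RNA isolated, reverse-transcribed with oligo(dT), PCR-amplified, FAM-labelled and HpaI-digested. Fragments sized by capillary electrophoresis; gain-of-signal fit relative to DMSO.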

[16] = molecular target: human Retinoic Acid Receptor beta (RARb), RARB (gene 5915) (UniProt P10826); test: ATG_RARb_TRANS: Attagene TRANS-FACTORIAL HepG2 Assay for human Retinoic Acid Receptor beta (AID 2283004; active = hit-call score of the fitted dose curve at least 0.9, where 1 is the maximum)
Chain of human Retinoic Acid Receptor beta (RARb), RARB (gene 5915) (P10826 whole entry, looked up, the tested form may be a part): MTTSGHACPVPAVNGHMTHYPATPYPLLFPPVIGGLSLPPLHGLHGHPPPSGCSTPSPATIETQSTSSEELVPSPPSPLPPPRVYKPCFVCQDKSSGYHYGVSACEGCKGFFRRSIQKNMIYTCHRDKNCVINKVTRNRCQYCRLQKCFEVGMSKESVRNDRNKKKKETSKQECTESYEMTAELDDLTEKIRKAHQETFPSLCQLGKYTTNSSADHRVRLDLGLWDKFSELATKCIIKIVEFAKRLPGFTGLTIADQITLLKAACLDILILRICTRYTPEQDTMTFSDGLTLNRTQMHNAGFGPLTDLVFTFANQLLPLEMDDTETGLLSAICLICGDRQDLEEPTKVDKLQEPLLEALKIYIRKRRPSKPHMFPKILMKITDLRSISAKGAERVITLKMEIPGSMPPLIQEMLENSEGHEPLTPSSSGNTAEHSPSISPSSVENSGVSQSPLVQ
Method in brief: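 Readout is reporter mRNA induction: RNA reverse-transcribed, PCR-amplified, FAM-labelled, HpaI-cut and resolved by capillary electrophoresis. Transiently transfected HepG2 cells carrying exogenous NR–Gal4 chimeras were dosed for 24 h; activity fitted upward relative to DMSO.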

[17] = molecular target: Retinoic acid receptor alpha (Homo sapiens) (UniProt P10276); test: ATG_RARa_TRANS: Attagene TRANS-FACTORIAL HepG2 Assay for human Retinoic Acid Receptor alpha (RARa) (AID 2283005; active = hit-call score of the fitted dose curve at least 0.9, where 1 is the maximum)
Chain of Retinoic acid receptor alpha (Homo sapiens) (P10276 whole entry, looked up, the tested form may be a part): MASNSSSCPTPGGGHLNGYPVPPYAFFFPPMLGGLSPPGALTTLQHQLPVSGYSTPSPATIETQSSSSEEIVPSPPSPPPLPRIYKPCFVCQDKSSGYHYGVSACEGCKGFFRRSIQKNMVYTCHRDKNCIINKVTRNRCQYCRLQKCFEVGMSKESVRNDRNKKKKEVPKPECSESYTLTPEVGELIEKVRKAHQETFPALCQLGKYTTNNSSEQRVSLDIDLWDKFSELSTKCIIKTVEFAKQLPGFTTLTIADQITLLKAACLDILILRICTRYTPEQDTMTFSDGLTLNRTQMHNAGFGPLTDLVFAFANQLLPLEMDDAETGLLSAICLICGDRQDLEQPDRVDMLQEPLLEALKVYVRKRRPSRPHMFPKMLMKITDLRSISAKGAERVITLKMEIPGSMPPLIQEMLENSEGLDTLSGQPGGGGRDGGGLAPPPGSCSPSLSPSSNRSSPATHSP
Method in brief: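 Reporter transcripts, measured by RT-PCR with fluorescent labeling and capillary electrophoresis after 24 h dosing, reflect activity of an exogenous human RARa–GAL4 fusion in transiently transfected HepG2. Fitted for increase relative to DMSO.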

[18] = molecular target: human Peroxisome Proliferator-activated Receptor delta (PPARd), PPARD (gene 5467) (UniProt Q03181); test: ATG_PPARd_TRANS: Attagene TRANS-FACTORIAL HepG2 Assay for human Peroxisome Proliferator-activated Receptor delta (PPARd) (AID 2283002; active = hit-call score of the fitted dose curve at least 0.9, where 1 is the maximum)
Chain of human Peroxisome Proliferator-activated Receptor delta (PPARd), PPARD (gene 5467) (Q03181 whole entry, looked up, the tested form may be a part): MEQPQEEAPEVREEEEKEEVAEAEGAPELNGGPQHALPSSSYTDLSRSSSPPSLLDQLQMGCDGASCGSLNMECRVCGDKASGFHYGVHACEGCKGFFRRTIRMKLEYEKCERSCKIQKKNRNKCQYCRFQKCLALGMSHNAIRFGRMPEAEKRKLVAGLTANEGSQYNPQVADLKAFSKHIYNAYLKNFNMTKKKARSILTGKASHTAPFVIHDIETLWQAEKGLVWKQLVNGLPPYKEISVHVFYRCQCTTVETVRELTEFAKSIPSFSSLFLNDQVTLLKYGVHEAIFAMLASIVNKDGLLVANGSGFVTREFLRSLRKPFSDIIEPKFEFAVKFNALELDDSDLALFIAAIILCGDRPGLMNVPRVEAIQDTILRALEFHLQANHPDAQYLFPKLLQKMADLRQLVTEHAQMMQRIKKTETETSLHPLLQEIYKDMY
Method in brief: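 Transient HepG2 transfection (multiple GAL4-UAS RTUs, chimeric receptor-Gal4); 24 h dosing; total RNA → oligo(dT) RT → PCR → 6-FAM primer extension → HpaI cut → CE. Positive direction vs DMSO.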

[19] = molecular target: Peroxisome proliferator-activated receptor gamma (Homo sapiens) (UniProt P37231); test: ATG_PPARg_TRANS: Attagene TRANS-FACTORIAL HepG2 Assay for human Peroxisome Proliferator-activated Receptor-gamma (PPARg) (AID 2283007; active = hit-call score of the fitted dose curve at least 0.9, where 1 is the maximum)
Chain of Peroxisome proliferator-activated receptor gamma (Homo sapiens) (P37231 whole entry, looked up, the tested form may be a part): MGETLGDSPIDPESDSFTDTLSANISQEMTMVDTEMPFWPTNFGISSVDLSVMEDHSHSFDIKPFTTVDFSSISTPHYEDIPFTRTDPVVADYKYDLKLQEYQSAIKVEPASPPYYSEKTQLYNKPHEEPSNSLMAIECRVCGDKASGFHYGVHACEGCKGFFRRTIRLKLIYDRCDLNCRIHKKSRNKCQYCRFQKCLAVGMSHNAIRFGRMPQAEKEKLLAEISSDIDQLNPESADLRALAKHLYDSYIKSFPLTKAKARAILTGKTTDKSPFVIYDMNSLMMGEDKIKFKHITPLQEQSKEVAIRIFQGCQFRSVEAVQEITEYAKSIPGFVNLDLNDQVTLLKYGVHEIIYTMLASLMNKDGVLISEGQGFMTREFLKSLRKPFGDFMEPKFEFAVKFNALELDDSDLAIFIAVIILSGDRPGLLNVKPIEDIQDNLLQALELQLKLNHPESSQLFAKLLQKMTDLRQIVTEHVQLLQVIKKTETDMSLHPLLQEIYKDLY
Method in brief: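 Gain-of-signal endpoint relative to DMSO, derived from reporter mRNA levels quantified by RT-PCR and capillary electrophoresis. Cells were HepG2 transiently expressing a chimeric NR-Gal4 construct with GAL4-UAS reporters, exposed to chemicals for 24 h.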

[20] = ATG_NF_kB_CIS: Attagene CIS-FACTORIAL HepG2 Assay for human Nuclear Factor Kappa B (NF-kB) (AID 2282991); details: HepG2 Attagene cis-factorial NF-kB reporter mRNA; actives raise or lower the signal
Method in brief: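 Measures mRNA induction of an NF-kB-responsive cis-element reporter in HepG2 cells transfected with multiple reporter units, sampled 24 h post-dosing; quantified by fluorescence after RT-PCR and capillary electrophoresis, fitted for activation or inhibition against DMSO.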

Measured: AC50

CCCCCCCCN(C)C
not listed: [14] | [15] | [16] | [17] | [18] | [19] | [20]
inactive: all other assays above

O=C(O)c1cccc(C(=O)O)c1
not listed: [5] | [12] | [13] | [18] | [19] | [20]
inactive: all other assays above

Cc1ncc([C@@H](CCCCCCc2ccc3c(n2)NCCC3)CC(=O)O)cn1
active: [15] 19.8 µM | [11] 2.14 µM | [19] 100 µM
not listed: [5] | [13] | [14] | [16] | [17] | [20]
inactive: all other assays above

S=P(N1CC1)(N1CC1)N1CC1
active: [4] 170 µM | [11] 13.1 µM
inactive: [1] | [2] | [20] | [14] | [4] | [5] | [6] | [7] | [8] | [9] | [15] | [18] | [10] | [17] | [19] | [12]

CC(C)CCCCCCOC(=O)C1CCCCC1C(=O)OCCCCCCC(C)C (stereo not drawn)
active: [12] 1.37 µM
not listed: [3] | [5] | [13] | [17] | [18]
inactive: all other assays above

c1ccc2cc3ccccc3cc2c1
active: [6] 2.03 µM
not listed: [3] | [17] | [19]
inactive: all other assays above

OCc1ccccc1
not listed: [3] | [5] | [12] | [13] | [18]
inactive: all other assays above

C=CN1CCCC1=O
not listed: [12] | [13] | [15] | [16] | [17] | [18] | [19] | [20]
inactive: all other assays above
